Results reported in PubChem BioAssay (EPA / NIEHS).
Activity calls are given as the source filed them. How the source made its calls: active means hit-call score of the fitted dose curve at least 0.9, where 1 is the maximum; inactive means score below 0.9.

Test: ATG_GRE_CIS: Attagene CIS-FACTORIAL HepG2 Assay for human Glucocorticoid Response Elements (GRE) (AID 2282947)
Conditions: HepG2 GRE cis-reporter, Attagene multiplex mRNA; actives raise or lower the signal
Protocol: ATG_CIS is a cell-based, multiplexed-readout assay that uses HepG2, a human liver cell line, with measurements taken at 24 hours after chemical dosing in a 24-well plate.ATG_GRE_CIS is one of 52 assay component(s) measured or calculated from the ATG_CIS assay. It is designed to make measurements of mRNA induction, a form of inducible reporter, as detected with fluorescence intensity signals by Reverse transcription polymerase chain reaction (RT-PCR) and Capillary electrophoresis technology.Data from the assay component ATG_GRE_CIS was analyzed into 1 assay endpoint. This assay endpoint, ATG_GRE_CIS, was analyzed with bidirectional fitting relative to DMSO as the negative control and baseline of activity. Using a type of inducible reporter, measures of mRNA for gain or loss-of-signal activity can be used to understand the reporter gene at the transcription factor-level as they relate to the gene NR3C1. Furthermore, this assay endpoint can be referred to as a primary readout, because this assay has produced multiple assay endpoints where this one serves a reporter gene function. To generalize the intended target to other relatable targets, this assay endpoint is annotated to the nuclear receptor intended target family, where the subfamily is steroidal.
Human liver HepG2 cells are transiently transfected with multiple reporter transcription units (MRTUs) in 6-well plates using FuGene 6 reagent (Roche; 3 ml FuGene/1 mg DNA). The MRTU constructs are regulated by a cis-regulating element (promoter). […] A major difference between the CIS and TRANS system is that in CIS activities of endogenous TFs are measured, whereas the TRANS assay evaluates changes in activities of exogenous, chimeric NR-Gal4 proteins. […] At the end of 24 hour incubation, total RNA was isolated using TriZol reagent (Invitrogen). The isolated RNA is then reverse-transcribed using oligo(dT) primer and Mo-MLV reverse transcriptase (Invitrogen) with DNAse I (Ambion) treatment for 30 min. The one-tenth of the produced cDNA was amplified by PCR using Taq DNA polymerase (Invitrogen) and two reporter sequence-specific primers. The PCR products were fluorescently labeled by primer extension with 6-arboxyfluorescein (6-FAM) 5'-labeled reporter sequence-specific primer (2 min at 95 C, 20 s at 68 C and 10 min at 72 C) and these products were digested with 5U of HpaI (New England Biolabs) for 2h at 37 C. The fragments were purified using Qiaquick PCR columns (Qiagen), analyzed on an ABI 3130xL genetic analyzer (Applied Biosystems) with peak positions identified by using a set of X-rhodamine (ROX)-labeled MapMarker1000 molecular weight standards (BioVentures). The raw capillary electrophoresis data was processed using Attagraph software (Attagene).
With `CCCCc1ccc2c(n1)[C@@H](c1ccc(OC)cc1C[C@H](C)C(=O)O)[C@H](C(=O)O)[C@H]2c1ccc2c(c1)OCO2` the outcome was “inactive”. In the case of `COC(=O)c1ccc(O)cc1`, the outcome is reported as “inactive”. With `Cc1ccccc1Cl` the outcome was “inactive”. In the case of `Cc1ccc(Cl)cc1`, the outcome is reported as “inactive”. In the case of `CCCCCCCCCCC`, the outcome is reported as “inactive”. With `CCOC(=O)CCC(=O)OCC` the outcome was “inactive”. In the case of `CCOC(=O)C(C)(C)Oc1ccc(Cl)cc1`, the outcome is reported as “inactive”. In the case of `CCCCC(CC)COC(=O)CC(C(=O)OCC(CC)CCCC)S(=O)(=O)O` (stereo not given), the outcome is reported as “inactive”. With `CCCCCCCCCCCC(=O)OC` the outcome was “inactive”. With `CC(=O)Oc1ccccc1C(=O)O` the outcome was “inactive”. With `COc1ccc2c(c1)c(CC(=O)O)c(C)n2C(=O)c1ccc(Cl)cc1` the outcome was “inactive”. In the case of `Cc1ccc2ncccc2c1`, the outcome is reported as “inactive”. For `Nc1ccc2c(c1)C(=O)c1ccccc1C2=O`, the outcome was “inactive”. In the case of `Cc1ccc(C)c(C)c1`, the outcome is reported as “inactive”. With `CC(=O)C(C)=CC1C(C)=CCCC1(C)C` (stereo not given) the outcome was “inactive”. With `CCCCN(CCCC)CCCC` the outcome was “inactive”. With `Cc1ccc(C)c(O)c1C` the outcome was “inactive”. In the case of `O=C(O)CCCCC(=O)O`, the outcome is reported as “inactive”. For `COc1cc(/C=C/C(=O)CC(=O)/C=C/c2ccc(O)c(OC)c2)ccc1O`, the outcome was “inactive”. With `Oc1ccc2c(c1)OC[C@@H](N1CCC(O)(c3ccc(F)cc3)CC1)[C@H]2O` the outcome was “inactive”. In the case of `Cc1c(C(=O)O)c(O)cc2c1C(=O)c1c(O)c([C@@H]3O[C@H](CO)[C@@H](O)[C@H](O)[C@H]3O)c(O)c(O)c1C2=O`, the outcome is reported as “inactive”. For `Cc1cc(NC(=O)C(=O)O)cc(C)c1Oc1ccc(O)c2c1CCC2`, the outcome was “inactive”. In the case of `NS(=O)(=O)c1cc2c(cc1Cl)NCNS2(=O)=O`, the outcome is reported as “inactive”. In the case of `COc1cccc2c1C(=O)c1c(O)c3c(c(O)c1C2=O)C[C@@](O)(C(=O)CO)C[C@@H]3O[C@H]1C[C@H](N)[C@H](O)[C@H](C)O1`, the AC50 is reported as 942 nM (active). With `CN[C@H]1CC[C@@H](c2ccc(Cl)c(Cl)c2)c2ccc(S(N)(=O)=O)cc21` the outcome was “inactive”. With `Cc1nc(C)nc(N2C[C@@H](C)N(c3ccnc([C@@H](C)O)n3)[C@@H](C)C2)n1` the outcome was “inactive”. For `CC(=O)OC/C=C(\C)CCC=C(C)C`, the outcome was “inactive”. For `CCCCCCCCCCO`, the outcome was “inactive”. For `Nc1nc(N)c2nc(CNc3ccc(C(=O)N[C@@H](CCC(=O)O)C(=O)O)cc3)cnc2n1`, the outcome was “inactive”. With `CNC(=O)[C@H]1O[C@@H](n2cnc3c(NCc4cc(Cl)ccc4OCc4cc(C)no4)ncnc32)[C@H](O)[C@@H]1N` the outcome was “inactive”. With `CC(C)c1ccc(C(=O)N=C(N)N)cc1S(C)(=O)=O` the outcome was “inactive”. With `Clc1cc(Cl)c(Cl)cc1Cl` the outcome was “inactive”. With `Cc1ccc(C(C)C)c(O)c1` the outcome was “inactive”. In the case of `CCCCCCOCCO`, the outcome is reported as “inactive”. With `Nc1ccccc1N` the outcome was “inactive”. For `O=C(N[C@@H](Cc1ccccc1)[C@@H](O)C(=O)N1C[C@@H](O)[C@@H](O)C1)c1cc2cc(Cl)ccc2[nH]1`, the outcome was “inactive”. With `CC(CO)OC(C)CO` (stereo not given) (tested in a mixture with another compound) the outcome was “inactive”. For `O=c1[nH]cc(F)c(=O)[nH]1`, the outcome was “inactive”. For `CC1(C)NC(=O)NC1=O`, the outcome was “inactive”. For `CCCCCCCCCCCCCO`, the outcome was “inactive”.
